According to PubChem BioAssay (EPA / NIEHS):
Where “and” joins values, the source holds several entries; their conditions need not be identical. Identical values can stand only once. Results filed as inconclusive are left out. A structure can be active in one record and inactive in another. Calls of active or inactive are those of the source. Rule for the calls: active = hit-call score of the fitted dose curve at least 0.9, where 1 is the maximum; inconclusive = response in the unintended direction; inactive = score below 0.9.

target: Cellular tumor antigen p53 (Homo sapiens) (UniProt P04637); assay: TOX21_p53_BLA_p4_ratio: Tox21 HCT-116 p53 Agonism Beta-lactamase Assay, Ratio, Phase 4 (AID 2283601)
Sequence (P04637 whole entry, looked up, the tested form may be a part): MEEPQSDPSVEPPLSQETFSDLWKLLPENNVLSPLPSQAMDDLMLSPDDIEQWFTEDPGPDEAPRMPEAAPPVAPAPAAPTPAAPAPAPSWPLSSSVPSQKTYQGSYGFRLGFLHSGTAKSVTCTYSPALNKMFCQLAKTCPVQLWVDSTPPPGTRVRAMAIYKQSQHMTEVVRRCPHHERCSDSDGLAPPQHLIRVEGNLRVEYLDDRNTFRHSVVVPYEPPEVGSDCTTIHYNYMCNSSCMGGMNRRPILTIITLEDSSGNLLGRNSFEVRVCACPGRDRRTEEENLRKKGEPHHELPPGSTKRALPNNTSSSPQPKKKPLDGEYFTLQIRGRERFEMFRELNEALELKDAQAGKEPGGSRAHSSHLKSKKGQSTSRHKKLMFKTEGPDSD
Source text: TOX21_p53_BLA_p4 is a cell-based, single-readout assay that uses HCT116, a human intestinal cell line, […] in a 1536-well plate.TOX21_p53_BLA_p4_ratio is an assay readout measuring reporter gene via receptor activity and designed using inducible reporter (beta lactamase induction) detected with GAL4 b-lactamase reporter gene. The signal is derived from the ratio of cleaved (ch2) to uncleaved (ch1)reporter gene substrate used as the measure of target activity.Data from the assay component TOX21_p53_BLA_p4_ratio was analyzed into 1 assay endpoint. This assay endpoint, TOX21_p53_BLA_p4_ratio, was analyzed in the positive analysis fitting direction relative to DMSO as the negative control and baseline of activity. Using a type of inducible reporter, gain-of-signal activity can be used to understand changes in the reporter gene as they relate to the gene TP53. Furthermore, this assay endpoint can be referred to as a primary readout, because this assay has produced multiple assay endpoints where this ratio serves a reporter gene function to understand target activity. To generalize the intended target to other relatable targets, this assay endpoint is annotated to the DNA binding intended target family, where the subfamily is tumor suppressor.
Thawing Method: Place 14 mL of pre-warmed thaw medium into a 15 mL of conical tub. Remove the vial of cells to be thawed from liquid nitrogen and thaw rapidly by placing at 37C in a water bath with gentle agitation for 1-2 minutes. Decontaminate the vial by wiping with 70% ethanol before opening in a biological safety cabinet. Transfer the vial contents drop-wise into 14 mL of thaw medium in a sterile 15-mL conical tub. Centrifuge cells at 900 rpm for 4 minutes and resuspend in thaw medium. Transfer contents to the T75 tissue culture flask containing Thaw Medium and place flask in a humidified 37C/5% CO2 incubator. Switch to growth medium at first passage.Propagation Method: Aspirate medium, rinse once in DPBS, add 0.25% Trypsin/EDTA and swirl to coat the cell evenly. Add an equal volume of Growth Medium to inactivate Trypsin after 2-3 minutes incubation at 37C. Centrifuge cells at 900 rpm for 4 minutes and resuspend in growth medium. Cell should be passage or fed at least twice a week.Assay Protocol: Harvest cells from culture in growth medium and resuspend in assay medium. 2.2 Dispense 4000 cells/5 uL/well into 1536-well black/clear bottom plates using a Multidrop dispenser. After the cells were incubated at 37C for 5 hours, 23 nL of compounds dissolved in DMSO were transferred to the assay plate by a PinTool resulting in a 217-fold dilution. Incubate the plates for 16 hours at 37C, 5% CO2. Add 1 uL of 6X LiveBLAzer FRET B/G (CCF4-AM) Substrate Mixture to each well using a BioRAPTR dispenser and incubate the plates at room temperature for 2 hours. Measure fluorescence intensity at 460 and 530 nm emission and 405 nm excitation by an Envision detector. Data is expressed as the ratio of 460nm/530nm emissions. Add 4 uL of Cell-titer Glo to each well using BioRAPTR and incubate the plates at room temperature for 2 hours. Measure fluorescence intensity by a VewLux plate reader.

Row | SMILES | outcome | AC50
1 | CCC(=O)/C=C/C1C(C)=CCCC1(C)C (stereo not given) | inactive | –
2 | CCCCCOC(=O)CCC | inactive | –
3 | C=CC[N+](C)(C)CC=C | inactive | –
4 | Cc1ccc(O)c(C(C)(C)C)c1 | – | 72.2 µM (active) and 68.5 µM (active)
5 | C=C(C)C(=O)NCCCN(C)C | inactive | –
6 | O=C(O)CCSCCC(=O)O | inactive | –
7 | O=C(O)c1cccc([N+](=O)[O-])c1 | inactive | –
8 | CC(C)Oc1ccccc1O | inactive | –
9 | CC(C)(C)C(=O)c1ccccc1 | inactive | –
10 | CC(=O)OCC=Cc1ccccc1 | inactive | –
11 | O=C=NC1CCC(CC2CCC(N=C=O)CC2)CC1 (stereo not given) | inactive | –
12 | CCCCO | inactive | –
13 | O=C(O)CCCCC1CCSS1 (stereo not given) | inactive | –
14 | O=C(O)COCCN1CCN(C(c2ccccc2)c2ccc(Cl)cc2)CC1 (stereo not given) | inactive | –
15 | C=C(C)C(=O)O | inactive | –
16 | CCn1c2ccccc2c2cc(N)ccc21 | inactive | 64 µM (active)
17 | CC(C#N)(CCC(=O)O)N=NC(C)(C#N)CCC(=O)O (stereo not given) | inactive | –
18 | CC(C)=CCCC(C)CC=O (stereo not given) | inactive | –
19 | CCN(CC)CCOC(=O)c1ccc(N)cc1 | inactive | –

Row | SMILES | outcome | AC50
20 | CCCCCCCCCOC(C)=O | inactive | –
21 | C=COCCOCCOCCOC=C | inactive | –
22 | OCCCCCO | inactive | –
23 | COc1ccc(Nc2ccccc2)c(C)c1 | inactive | –
24 | Cc1ccc(C(=O)c2cc(O)c(O)c([N+](=O)[O-])c2)cc1 | inactive | 49.6 µM (active)
25 | C=CC(C)(CCC=C(C)C)OC=O (stereo not given) | inactive | –
26 | CNCCCC12CCC(c3ccccc31)c1ccccc12 | inactive | 87 µM (active)
27 | NCCOCCO | inactive | –
28 | CC1(C)CCC(C)(C)c2cc(C(=O)Nc3ccc(C(=O)O)cc3)ccc21 | – | 46.9 µM (active)
29 | O=C1C(c2[nH]c3ccc(S(=O)(=O)O)cc3c2O)=Nc2ccc(S(=O)(=O)O)cc21 | inactive | –
30 | Cc1ncc([N+](=O)[O-])n1C | inactive | –
31 | O=c1cc(-c2ccccc2)oc2cc(O)cc(O)c12 | – | 46.1 µM (active)
32 | COc1cccc(OC)c1 | inactive | –
33 | CC(=O)Nc1ccc(C)cc1C | inactive | –
34 | Nc1cc([N+](=O)[O-])ccc1O | inactive | –
35 | CC1CCC(C(C)CS)CC1S (stereo not given) | inactive | –
36 | Clc1nc(C(Cl)(Cl)Cl)c(Cl)c(Cl)c1Cl | inactive | –
37 | c1ccc2[nH]ccc2c1 | inactive | –
